Test [1] addresses Retinoic acid receptor RXR-alpha (Homo sapiens) (UniProt P19793). Briefly: ATG_RXRa_TRANS: Attagene TRANS-FACTORIAL HepG2 Assay for human Retinoid X Receptor alpha (RXRa) (AID 2283012; active means hit-call score of the fitted dose curve at least 0.9, where 1 is the maximum). Summed up: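 Cells (HepG2) carried transiently transfected GAL4-responsive reporter units. Following a 24 h chemical incubation, reporter mRNA induction was read via RT-PCR fragment analysis; DMSO served as negative control and baseline.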

The target of test [2] is human Retinoid X Receptor beta (RXRb), RXRB (gene 6257) (UniProt P28702). Kind of test: ATG_RXRb_TRANS: Attagene TRANS-FACTORIAL HepG2 Assay for human Retinoid X Receptor beta (RXRb) (AID 2283013; active means hit-call score of the fitted dose curve at least 0.9, where 1 is the maximum). An outline of the steps:
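Multiplexed TRANS reporter assay in HepG2; 24 h dosing; reporter mRNA by RT-PCR/CE fluorescence; gain-of-signal relative to DMSO.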

The target of test [3] is human Thyroid Receptor alpha (THRa1), THRA (gene 7067) (UniProt P10827). Kind of test: ATG_THRa1_TRANS: Attagene TRANS-FACTORIAL HepG2 Assay for human Thyroid Receptor alpha (THRa1) (AID 2283014; active means hit-call score of the fitted dose curve at least 0.9, where 1 is the maximum). Summed up:
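HepG2 cells transiently transfected with chimeric NR-Gal4 and GAL4-UAS reporter units, dosed 24 h. Reporter mRNA quantified by RT-PCR, fluorescent labeling, HpaI digestion and capillary electrophoresis; gain-of-signal fit versus DMSO.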

Read-out in test [4]: E-selectin (Homo sapiens) (UniProt P16581)
Kind of test: BSK_3C_Eselectin: BioMAP Diversity Plus: 3C Assay for Eselectin Biomarker Activity (AID 2283015).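 On outcome: cell surface E-selectin protein quantified by ELISA 24 h after dosing.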 The note with it: primary human endothelial cells (HUVEC); actives raise or lower the signal. Summed up: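 Primary human umbilical vein endothelial cells (3C system), read 24 h after compound addition; E-selectin measured by ELISA. Bidirectional curve fitting against DMSO baseline; cytotoxicity by parallel SRB total-protein staining.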

Read-out in test [5]: Interleukin-1 alpha (IL1a), IL1A (gene 3552)
Briefly: BSK_BE3C_IL1a: BioMAP Diversity Plus: BE3C Assay for Interleukin-1 alpha (IL1a) Biomarker Activity (AID 2283016). Conditions: primary human bronchial epithelial cells; actives raise or lower the signal. Summed up:
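Cultures of primary human bronchial epithelial cells receive test chemical. After 24 h, IL-1a is quantified by ELISA, while parallel wells are fixed in TCA and SRB-stained for total protein. Changes in either direction are fitted relative to DMSO.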

Read-out in test [6]: Monocyte Chemoattractant Protein-1 (MCP1), CCL2 (gene 6347)
Briefly: BSK_3C_MCP1: BioMAP Diversity Plus: 3C Assay for Monocyte Chemoattractant Protein-1 (MCP1) Biomarker Activity (AID 2283017). The note with it: primary human endothelial cells (HUVEC); actives raise or lower the signal. Summed up: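 Human umbilical vein endothelial cells (3C system) exposed to chemicals for 24 h; MCP-1 quantified by ELISA against the DMSO baseline with bidirectional fitting, and parallel SRB staining used to assess cytotoxicity.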

Read-out in test [7]: Monocyte Chemoattractant Protein-1 (MCP1), CCL2 (gene 6347)
Briefly: BSK_4H_MCP1: BioMAP Diversity Plus: 4H Assay for Monocyte Chemoattractant Protein-1 (MCP1) Biomarker Activity (AID 2283018). Conditions: primary human endothelial cells (HUVEC); actives raise or lower the signal. Summed up: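 Readout: MCP-1 ELISA on compound-treated HUVEC, sampled 24 h post-dosing. Baseline and negative control DMSO; bidirectional fit. Overt toxicity checked alongside by sulforhodamine B protein staining at time of biomarker measurement.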

Read-out in test [8]: Human Leukocyte Antigen - DR isotype (HLADR), HLA-DRA (gene 3122)
Kind of test: BSK_3C_HLADR: BioMAP Diversity Plus: 3C Assay for Human Leukocyte Antigen - DR isotype (HLADR) Biomarker Activity (AID 2283019). Conditions: primary human endothelial cells (HUVEC); actives raise or lower the signal. Summed up: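 HUVEC monoculture, HLA-DR measured by ELISA 24 h after chemical dosing. Fitted bidirectionally against DMSO baseline; parallel SRB staining assessed cytotoxicity, with 3C proliferation read by SRB at 48 h.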

Read-out in test [9]: Interleukin-8 (IL8), CXCL8 (gene 3576)
Briefly: BSK_3C_IL8: BioMAP Diversity Plus: 3C Assay for Interleukin-8 (IL8) Biomarker Activity (AID 2283020). Conditions: primary human endothelial cells (HUVEC); actives raise or lower the signal. An outline of the steps: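 Human vascular endothelial cells (umbilical vein) in the 3C system; IL-8 level detected by ELISA at 24 h post-dose, with DMSO as baseline.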

Test [10] is described as follows: BSK_3C_SRB: Viability Assessment in the BioMAP Diversity Plus: 3C Assay (AID 2283023).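 Further: fitted both ways against DMSO so a hit may be signal rise or drop.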 The note with it: primary human endothelial cells (HUVEC). An outline of the steps: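 Human umbilical vein endothelial cells in the 3C system, treated 24 h. Total protein measured by 0.1% sulforhodamine B staining after 10% TCA fixation, read at 560 nm; bidirectional fit versus DMSO.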

Read-out in test [11]: Matrix Metallopeptidase 1 (MMP1), MMP1 (gene 4312)
Briefly: BSK_BE3C_MMP1: BioMAP Diversity Plus: BE3C Assay for Matrix Metallopeptidase 1 (MMP1) Biomarker Activity (AID 2283024). Conditions: primary human bronchial epithelial cells; actives raise or lower the signal. Summed up:
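Dose cells, wait 24 h, run MMP1 ELISA; cells are human bronchial epithelial primaries. Both increases and decreases relative to DMSO counted.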

Read-out in test [12]: Pselectin, SELP (gene 6403)
Kind of test: BSK_4H_Pselectin: BioMAP Diversity Plus: 4H Assay for Pselectin Biomarker Activity (AID 2283026). Conditions: primary human endothelial cells (HUVEC); actives raise or lower the signal. Summed up:
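Human vascular endothelium from umbilical vein; P-selectin measured by ELISA at 24 h post-dose, with cytotoxicity checked by sulforhodamine B total-protein staining in parallel cultures (0.1% SRB after 10% TCA fixation, read at 560 nm).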

Test [13] is described as follows: BSK_4H_SRB: Viability Assessment in the BioMAP Diversity Plus: 4H Assay (AID 2283027).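 Further: cells exposed to compound for 24 h before staining.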 The note with it: primary human endothelial cells (HUVEC). An outline of the steps: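 Absorbance at 560 nm of SRB-stained total protein served as the viability read-out in confluent primary human umbilical vein endothelium 24 h after chemical treatment. Curves were fitted bidirectionally against DMSO as negative control.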

The nature of test [14]: BSK_BE3C_SRB: Viability Assessment in the BioMAP Diversity Plus: BE3C Assay (AID 2283028). Conditions: primary human bronchial epithelial cells. Summed up:
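Human bronchial epithelial primary cells in confluent culture, 24 h after chemical dosing; total protein by 0.1% SRB staining after 10% TCA fixation, read at 560 nm. Bidirectional fitting versus DMSO baseline.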

Read-out in test [15]: Thrombomodulin, THBD (gene 7056)
Kind of test: BSK_3C_Thrombomodulin: BioMAP Diversity Plus: 3C Assay for Thrombomodulin Biomarker Activity (AID 2283029). Conditions: primary human endothelial cells (HUVEC); actives raise or lower the signal. An outline of the steps: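 Thrombomodulin ELISA, human primary HUVEC, 24 h post-dose; data fitted in both directions relative to DMSO.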

Read-out in test [16]: Urokinase-type plasminogen activator receptor (uPAR), PLAUR (gene 5329)
Kind of test: BSK_4H_uPAR: BioMAP Diversity Plus: 4H Assay for Urokinase-type plasminogen activator receptor (uPAR) Biomarker Activity (AID 2283030). The note with it: primary human endothelial cells (HUVEC); actives raise or lower the signal. Summed up: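 Human umbilical vein endothelial cells in the 4H system, 24 h after chemical dosing. Cell-surface uPAR measured by ELISA, fitted in both directions versus DMSO; cytotoxicity checked by SRB total protein in parallel cultures.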

Read-out in test [17]: Vascular endothelial growth factor receptor 2 (Homo sapiens) (UniProt P35968)
Briefly: BSK_4H_VEGFRII: BioMAP Diversity Plus: 4H Assay for Vascular endothelial growth factor receptor 2 (VEGFR2) Biomarker Activity (AID 2283031). Conditions: primary human endothelial cells (HUVEC); actives raise or lower the signal. Summed up:
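Primary human umbilical vein endothelial cells (4H system), 24 h exposure; cell-surface VEGFR2 measured by ELISA. Bidirectional fitting versus DMSO; cytotoxicity checked in parallel by SRB total-protein staining.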

For test [18], the target named is human Vitamin D Receptor (VDR), VDR (gene 7421) (UniProt P11473). Kind of test: ATG_VDR_TRANS: Attagene TRANS-FACTORIAL HepG2 Assay for human Vitamin D Receptor (VDR) (AID 2283022; active means hit-call score of the fitted dose curve at least 0.9, where 1 is the maximum). Summed up: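 HepG2 cells were transiently transfected with GAL4-UAS reporter units and a chimeric VDR-Gal4 construct, then dosed for 24 hours. Reporter mRNA was quantified by RT-PCR, fluorescent labeling, HpaI digestion and capillary electrophoresis; gain of signal analysed vs DMSO.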

Read-out in test [19]: Human Leukocyte Antigen - DR isotype (HLADR), HLA-DRA (gene 3122)
Briefly: BSK_BE3C_HLADR: BioMAP Diversity Plus: BE3C Assay for Human Leukocyte Antigen - DR isotype (HLADR) Biomarker Activity (AID 2283032). Conditions: primary human bronchial epithelial cells; actives raise or lower the signal. Summed up:
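Signal came from an ELISA for HLA-DR in human bronchial epithelial primary cells harvested 24 h after treatment; gain- and loss-of-signal fitting used DMSO controls as reference.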

The structures appear in SMILES notation. Records with an inconclusive call do not appear. The source made the active and inactive calls. How the source made its calls, unless noted: active means hit-call score of the fitted dose curve at least 0.9, where 1 is the maximum; inactive means score below 0.9.

Chain of human Vitamin D Receptor (VDR), VDR (gene 7421) (P11473 whole entry, looked up, the tested form may be a part): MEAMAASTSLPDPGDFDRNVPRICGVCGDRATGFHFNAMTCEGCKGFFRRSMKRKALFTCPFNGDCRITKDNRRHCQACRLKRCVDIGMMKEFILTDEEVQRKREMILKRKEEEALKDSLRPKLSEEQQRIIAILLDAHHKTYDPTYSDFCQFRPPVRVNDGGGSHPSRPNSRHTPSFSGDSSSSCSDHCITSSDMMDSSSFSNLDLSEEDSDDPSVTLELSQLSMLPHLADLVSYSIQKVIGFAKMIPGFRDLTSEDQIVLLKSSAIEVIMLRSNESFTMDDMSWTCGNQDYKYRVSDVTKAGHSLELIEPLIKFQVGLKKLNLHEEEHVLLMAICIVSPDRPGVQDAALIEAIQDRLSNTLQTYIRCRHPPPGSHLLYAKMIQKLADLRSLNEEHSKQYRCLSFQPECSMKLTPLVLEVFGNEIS
Chain of Retinoic acid receptor RXR-alpha (Homo sapiens) (P19793 whole entry, looked up, the tested form may be a part): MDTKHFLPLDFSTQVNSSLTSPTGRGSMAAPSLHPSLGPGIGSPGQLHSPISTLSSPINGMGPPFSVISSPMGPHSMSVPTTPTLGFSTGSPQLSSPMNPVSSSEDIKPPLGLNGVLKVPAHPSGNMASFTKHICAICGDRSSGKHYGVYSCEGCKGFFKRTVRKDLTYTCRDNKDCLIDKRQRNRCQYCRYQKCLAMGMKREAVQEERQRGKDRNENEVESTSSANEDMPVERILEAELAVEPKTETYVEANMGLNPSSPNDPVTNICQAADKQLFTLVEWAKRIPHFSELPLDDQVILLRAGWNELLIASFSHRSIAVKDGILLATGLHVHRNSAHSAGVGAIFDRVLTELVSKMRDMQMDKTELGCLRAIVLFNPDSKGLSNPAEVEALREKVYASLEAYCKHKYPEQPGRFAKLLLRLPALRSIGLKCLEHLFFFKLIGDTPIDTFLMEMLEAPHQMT
Chain of E-selectin (Homo sapiens) (P16581 whole entry, looked up): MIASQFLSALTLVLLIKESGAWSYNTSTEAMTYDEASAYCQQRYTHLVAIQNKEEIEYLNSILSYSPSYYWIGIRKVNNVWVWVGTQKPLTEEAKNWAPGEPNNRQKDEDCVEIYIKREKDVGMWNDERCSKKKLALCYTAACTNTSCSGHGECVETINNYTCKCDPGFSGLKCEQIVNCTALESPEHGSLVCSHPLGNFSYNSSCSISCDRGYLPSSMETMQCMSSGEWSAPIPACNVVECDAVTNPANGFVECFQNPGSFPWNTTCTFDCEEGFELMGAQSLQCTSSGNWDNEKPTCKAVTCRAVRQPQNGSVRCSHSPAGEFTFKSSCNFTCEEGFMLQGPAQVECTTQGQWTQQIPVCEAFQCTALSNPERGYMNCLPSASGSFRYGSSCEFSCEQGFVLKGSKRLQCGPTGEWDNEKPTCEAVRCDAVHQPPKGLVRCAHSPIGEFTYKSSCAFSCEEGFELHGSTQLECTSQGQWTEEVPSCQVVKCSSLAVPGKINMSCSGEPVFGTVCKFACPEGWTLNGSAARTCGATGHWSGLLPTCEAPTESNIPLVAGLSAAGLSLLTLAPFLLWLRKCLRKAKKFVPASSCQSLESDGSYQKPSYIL
Chain of human Thyroid Receptor alpha (THRa1), THRA (gene 7067) (P10827 whole entry, looked up, the tested form may be a part): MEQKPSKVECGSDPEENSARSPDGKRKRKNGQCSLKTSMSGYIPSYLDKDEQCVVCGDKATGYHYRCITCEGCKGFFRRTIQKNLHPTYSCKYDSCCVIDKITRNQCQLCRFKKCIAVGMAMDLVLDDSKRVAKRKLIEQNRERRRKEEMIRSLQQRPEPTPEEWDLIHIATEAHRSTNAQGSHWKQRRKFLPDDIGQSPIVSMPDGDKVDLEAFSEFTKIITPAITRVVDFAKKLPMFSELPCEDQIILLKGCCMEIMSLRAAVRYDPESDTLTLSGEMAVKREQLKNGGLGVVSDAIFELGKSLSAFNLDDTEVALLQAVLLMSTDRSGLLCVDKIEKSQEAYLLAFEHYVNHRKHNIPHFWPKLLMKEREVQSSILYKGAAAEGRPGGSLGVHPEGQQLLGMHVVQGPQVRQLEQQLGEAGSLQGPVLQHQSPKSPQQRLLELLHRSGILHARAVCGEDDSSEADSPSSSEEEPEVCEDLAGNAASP
Chain of human Retinoid X Receptor beta (RXRb), RXRB (gene 6257) (P28702 whole entry, looked up): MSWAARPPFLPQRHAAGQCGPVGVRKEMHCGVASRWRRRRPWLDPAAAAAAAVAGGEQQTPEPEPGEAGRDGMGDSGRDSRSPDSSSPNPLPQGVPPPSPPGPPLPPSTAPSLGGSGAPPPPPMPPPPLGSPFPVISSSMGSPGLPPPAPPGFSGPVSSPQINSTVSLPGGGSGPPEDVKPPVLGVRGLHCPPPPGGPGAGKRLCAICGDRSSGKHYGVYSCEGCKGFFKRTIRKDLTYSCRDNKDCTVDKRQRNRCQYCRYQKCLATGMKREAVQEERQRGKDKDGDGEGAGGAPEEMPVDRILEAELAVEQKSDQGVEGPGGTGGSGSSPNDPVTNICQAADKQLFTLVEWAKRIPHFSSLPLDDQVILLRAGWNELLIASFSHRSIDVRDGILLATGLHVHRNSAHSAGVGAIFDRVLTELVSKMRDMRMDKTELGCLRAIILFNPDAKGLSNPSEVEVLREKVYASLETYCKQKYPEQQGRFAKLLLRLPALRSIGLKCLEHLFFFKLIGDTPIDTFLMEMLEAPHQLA

In the case of `CCn1c2ccccc2c2cc(N)ccc21`, the call in test [1], in test [3], in test [4], in [5], in [9] and in test [10] was inactive. Also, the outcome in test [11], in test [13], in test [14], in test [15] and in test [17] was inactive. For the same compound, the concentration at half-maximal activity (AC50) (commonly the concentration at which the activity in the assay is half-maximal) in test [2] was 14.3 µM (active); in [6] it was 641 nM (active); in [7], 812 nM (active); in test [8], 1.57 µM (active); in test [12] it was 1.23 µM (active); in test [16], 0.152 µM (active).

`CC(C)(C)NC(N)=O`: the call in [1], in [2], in test [3] and in test [18] was inactive.

For `CO[Si](CCCn1c(=O)n(CCC[Si](OC)(OC)OC)c(=O)n(CCC[Si](OC)(OC)OC)c1=O)(OC)OC`, the outcome in [1], in test [2], in test [3] and in test [18] was inactive.

With `CN(CCOc1ccc(CC2SC(=O)NC2=O)cc1)c1ccccn1` (stereo not drawn), the compound was classed as inactive in test [1], in test [2], in [3], in test [9], in test [10] and in test [11]. In addition, the outcome in test [13], in test [14], in test [15] and in [17] was inactive. The concentration at half-maximal activity (AC50) in test [4] is 3.97 µM (active); in test [5] it was 3.97 µM (active); in test [6], 113 nM (active); in test [7], 3970 nM (active); in test [8], 9.42 µM (active); in test [12], 1.12 µM (active). Moreover, the AC50 in test [16] was 11.6 µM (active).

On to `Clc1ccc(Cl)c(Cl)c1Cl`, for which the outcome in test [1], in [3] and in test [18] was inactive. Further, the AC50 in test [2] is 63.4 µM (active).

Turning to `CC(C)=CCC/C(C)=C/COC=O`, the outcome in [1], in test [2], in test [3] and in test [18] was inactive.

As to `COc1cc(C=O)ccc1OC(=O)C(C)C`, the compound was called inactive in test [1], in test [2], in test [3], in test [4], in [5] and in test [6]. For the same compound, the result in test [7], in [8], in test [9], in test [18], in [10] and in test [11] was inactive. The result in test [12], in [13], in test [14], in test [15], in [16] and in test [17] was inactive.

`CC1=CCC2C(C1)C2(C)C` (stereo not drawn): the call in test [1], in [2], in test [3] and in [18] was inactive.

`CC(C)=CCC[C@H](C)CC=O`: the result in test [1], in [2], in test [3] and in test [18] was inactive.

Turning to `COc1cc(C)cc(O)c1`, the compound was classed as inactive in test [1], in test [2] and in test [3].

Consider `Nc1ccc(F)c([N+](=O)[O-])c1`, for which the result in [1], in [2], in test [3] and in test [18] was inactive.

With `Cc1cccc(C)c1[N+](=O)[O-]`, the result in [1] and in test [3] was inactive.

Turning to `CCCC(C)C=O` (stereo not drawn), the outcome in test [1], in [2] and in test [18] was inactive.

Turning to `CCCCCCC#CC(=O)OC`, the compound was classed as inactive in test [1] and in [3].

Take `O=C(O)c1snc(Cl)c1Cl`: the result in test [1], in [2] and in test [18] was inactive.

Take `O=S(=O)(O)c1cccc2c(S(=O)(=O)O)cccc12`: the compound was classed as inactive in test [1], in [2] and in test [18].

With `CC(=O)O[C@]1(C(C)=O)CC[C@H]2[C@@H]3C[C@H](C)C4=CC(=O)CC[C@]4(C)[C@H]3CC[C@@]21C`, the AC50 in test [1] is 2.91 µM (active); in test [2] it was 2.34 µM (active); in test [8], 10 µM (active); in [11], 5.07 µM (active); in [19], 10 µM (active). The result in test [4], in test [5], in [6], in test [7], in test [9] and in [10] was inactive. The outcome in test [12], in test [13], in test [14], in test [15], in test [16] and in [17] was inactive.
